Structures can show the parent of a compound that is named as a salt. ± gives the standard deviation or the standard deviation of the averaged measurements.
Tests used:
Settings in all cases: 25 µM; exposure: 24-48 hpf
[1] = system: Danio rerio Tg(wt1b:EGFP) embryo, pronephros; test: glomerular separation, fold change vs DMSO control; higher = glomeruli further apart (abnormal)
How it was run: (§1)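 Dechorionated Tg(wt1b:EGFP) zebrafish embryos were treated with 25 μM compound in 0.5% DMSO, in HEPES-buffered E3 with 0.003% PTU, from 24 to 48 hpf at 28.5°C. On maximum projections of dorsal pronephros images, 16 hand-placed reference points in Fiji gave distances and angles, and values more than 2 SD from the feature mean were left out. Results are fold changes over the mean of same-day DMSO-treated embryos.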

[2] = system: Danio rerio Tg(wt1b:EGFP) embryo, pronephros; test: glomerular width (mean of left and right), fold change vs DMSO control; higher = wider glomerulus
How it was run: as §1

[3] = system: Danio rerio Tg(wt1b:EGFP) embryo, pronephros; test: fraction of imaged embryos annotated as normal kidney; higher = less nephrotoxic; extreme values may be limits of the assay
How it was run: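 From 24 to 48 hpf at 28.5°C, dechorionated Tg(wt1b:EGFP) zebrafish embryos in 12-well plates were kept in 5 mM HEPES-buffered E3 with 0.003% PTU, 0.5% DMSO and 25 μM compound. Pronephroi were imaged by widefield fluorescence at 470 nm and judged by eye from maximum projections. Reported is the proportion of embryos per treatment in the normal-kidney category.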

[4] = system: Danio rerio Tg(wt1b:EGFP) embryo, pronephros; test: pronephric angle neck segment to proximal convoluted tubule (mean of left and right), fold change vs DMSO control; higher = larger pronephric angle
How it was run: as §1

SMILES | glomerular separation [1] | glomerular width [2] | fraction of imaged embryos annotated as normal kidney [3] | pronephric angle neck segment [4]
CO[C@]12C[C@@H](COC(=O)c3cncc(Br)c3)CN(C)[C@@H]1Cc1cn(C)c3cccc2c13 [Nicergoline] | 1.02 ± 0.39 | 1.02 ± 0.037 | 1 | 0.966 ± 0.028
NC(=O)CN1CCCC1=O [Piracetam] | 0.815 ± 0.17 | 1.08 ± 0.032 | 0.917 | 0.914 ± 0.051
C[C@]12CC[C@H]3[C@@H](CCC4=CC(=O)CC[C@@H]43)[C@@H]1CC[C@@H]2O [Nandrolone] | 1.02 ± 0.42 | 0.8978 ± 0.0049 | 0.833 | 0.95 ± 0.015
C[C@]12CC[C@@H](O)C[C@@H]1CC[C@@H]1[C@@H]2CC[C@]2(C)C(=O)CC[C@@H]12 [Androsterone] | 0.907 ± 0.17 | 0.991 ± 0.038 | 0.75 | 0.999 ± 0.015
CN1C(=O)CCS(=O)(=O)C1c1ccc(Cl)cc1 (stereo not given) [Chlormezanone] | 1.15 ± 0.46 | 1.05 ± 0.11 | 0.545 | 0.989 ± 0.059
CN1C[C@H](CNC(=O)OCc2ccccc2)C[C@@H]2c3cccc4c3c(cn4C)C[C@H]21 [Metergoline] | 0.977 ± 0.48 | 0.9966 ± 0.0098 | 1 | 0.9894 ± 0.0045
CCCC(C)C1(CC)C(=O)NC(=O)NC1=O (stereo not given) [Pentobarbital] | 1.63 ± 0.87 | 0.987 ± 0.044 | 0.667 | 1.214 ± 0.0019
CN1C[C@H](C(=O)N[C@]2(C)O[C@@]3(O)[C@@H]4CCCN4C(=O)[C@H](Cc4ccccc4)N3C2=O)C[C@@H]2c3cccc4[nH]cc(c34)C[C@H]21 [Dihydroergotamine tartrate] | 1.15 ± 0.56 | 1.0661 ± 0.00016 | 0.833 | 0.948 ± 0.015
CCNCC(O)c1cccc(O)c1 (stereo not given) [Etilefrine hydrochloride] | 0.79 ± 0.23 | 0.9277 ± 0.0022 | 0.833 | 0.951 ± 0.051
C1CCc2nnnn2CC1 [Pentylenetetrazole] | 0.925 ± 0.28 | 0.994 ± 0.07 | 0.8 | 0.956 ± 0.021
CC(=O)[C@H]1CC[C@H]2[C@@H]3CC[C@H]4C[C@H](O)CC[C@]4(C)[C@H]3C(=O)C[C@]12C [Alfaxalone] | 0.896 ± 0.36 | 0.957 ± 0.0043 | 0.583 | 1.02 ± 0.027
CCC1(c2ccc(N)cc2)CCC(=O)NC1=O (stereo not given) [Glutethimide, para-amino] | 1.05 ± 0.27 | 1.04 ± 0.036 | 0.667 | 1.05 ± 0.021
NCCCNCCSP(=O)(O)O [Amifostine] | 0.91 ± 0.29 | 1.04 ± 0.037 | 0.833 | 1.02 ± 0.074
O=[N+]([O-])O[C@H]1CO[C@H]2[C@@H]1OC[C@H]2O[N+](=O)[O-] [Isosorbide dinitrate] | 1.15 ± 0.34 | 0.9189 ± 0.0074 | 0.833 | 1.02 ± 0.024
C=CC[C@]1(O)CC[C@H]2[C@@H]3CCC4=CC(=O)CCC4=C3C=C[C@@]21C [Altrenogest] | 1.44 ± 0.77 | 1.07 ± 0.0053 | 0.333 | 0.981 ± 0.072
CC(NC(C)(C)C)C(=O)c1cccc(Cl)c1 (stereo not given) [Bupropion hydrochloride] | 0.797 ± 0.2 | 1.026 ± 0.0015 | 1 | 1.03 ± 0.011
C[C@]12CC[C@@H](O)C[C@H]1CC[C@@H]1[C@@H]2CC[C@]2(C)C(=O)CC[C@@H]12 [3-alpha-Hydroxy-5-beta-androstan-17-one] | 1.13 ± 0.44 | 0.982 ± 0.066 | 0.75 | 1 ± 0.013
NCC(CC(=O)O)c1ccc(Cl)cc1 (racemic) [Baclofen (R,S)] | 0.757 ± 0.3 | 0.933 ± 0.0029 | 0.833 | 0.829 ± 0.056
O=P1(N(CCCl)CCCl)NCCCO1 (stereo not given) [Cyclophosphamide] | 0.894 ± 0.2 | 0.913 ± 0.0021 | 0.75 | 1.09 ± 0.028
C[C@@H]1O[C@@H](O[C@@H]2C=C3CC[C@@H]4[C@H](CC[C@]5(C)[C@@H](c6ccc(=O)oc6)CC[C@]45O)[C@@]3(C)CC2)[C@H](O)[C@H](O)[C@H]1O [Proscillaridin A] | 3.66 ± 1.1 | 0.716 ± 0.029 | 0 | 1.2604 ± 0.00066
NCC1(CC(=O)O)CCCCC1 [Gabapentin] | 0.802 ± 0.29 | 0.9761 ± 0.0014 | 0.75 | 0.981 ± 0.016
CN1[C@@H]2CC[C@H]1C[C@@H](OC1c3ccccc3CCc3ccccc31)C2 [Deptropine citrate] | 0.934 ± 0.35 | 0.947 ± 0.035 | 1 | 0.939 ± 0.061
c1ccc2c(c1)Nc1ccccc1S2 [Phenothiazine] | 1.35 ± 0.6 | 0.851 ± 0.062 | 0.75 | 1.101 ± 0.002
C=C(C)[C@@H]1[C@H]2OC(=O)[C@@H]1[C@]1(O)C[C@H]3O[C@]34C(=O)O[C@H]2[C@]14C [Picrotoxinin] | 1.19 ± 0.57 | 0.973 ± 0.011 | 0.917 | 1.01 ± 0.03
CC(=O)O[C@H]1C[C@H](O[C@H]2[C@@H](O)C[C@H](O[C@H]3[C@@H](O)C[C@H](O[C@H]4CC[C@@]5(C)[C@H](CC[C@@H]6[C@@H]5C[C@@H](O)[C@]5(C)[C@@H](C7=CC(=O)OC7)CC[C@]65O)C4)O[C@@H]3C)O[C@@H]2C)O[C@H](C)[C@H]1O[C@@H]1O[C@H](CO)[C@@H](O)[C@H](O)[C@H]1O [Lanatoside C] | 1.4 ± 0.72 | 0.929 ± 0.065 | 0.917 | 1.01 ± 0.041
